Source: PubChem BioAssay AID1159580 (chemical genetic matrix, 2015)
Values joined by “and” are separate entries in the source; they are usually repeats but may differ in a detail not shown here. Equal entries are not always repeated. About 2,000 (36%) of roughly 5,500 compounds were called active. Another 18% or so got no clear call; they are omitted. Cut-off read from the data, not from the text of the source: active = normalized growth mostly below about 0.91 (no sharp cut-off); inconclusive = no clear call, values can overlap the other calls; inactive = mostly above about 0.92. Some of the results follow.

Experiment: chemical genetic growth profiling, strain panel (AID 1159580);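 note: tested at 20 µM; growth read once vehicle control cultures reached saturation at 30 °C; 1 = growth at the plate median or of vehicle wells; lower values mean less growth of the strain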
Conditions: S. cerevisiae deletion strains, growth OD

Measured: normalized growth

CCNc1nc(Cl)nc(NC(C)C)n1
inactive: locus YAL013W, strain DEP1, stronger effect = lower value 1.01 | locus YAL021C, strain ccr4, stronger effect = lower value 0.995 | locus YAL026C, strain drs2, stronger effect = lower value 1.01 | locus YAL030W, strain snc1, stronger effect = lower value 0.999 | locus YBL061C, strain skt5, stronger effect = lower value 1.01 | locus YBR009C, strain hhf1, stronger effect = lower value 0.99 | locus YBR021W, strain FUR4, stronger effect = lower value 1.02 | locus YBR023C, strain chs3, stronger effect = lower value 0.998 | locus YBR171W, strain sec66, stronger effect = lower value 0.995 | locus YBR229C, strain ROT2, stronger effect = lower value 1.01 | locus YBR231C, strain swc5, stronger effect = lower value 1.01 | locus YBR279W, strain paf1, stronger effect = lower value 0.998 | locus YCL011C, strain gbp2, stronger effect = lower value 0.993 | locus YCL016C, strain dcc1, stronger effect = lower value 0.995 | locus YCL029C, strain bik1, stronger effect = lower value 1.02 | locus YCL061C, strain MRC1, stronger effect = lower value 0.99 | locus YCL069W, strain vba3, stronger effect = lower value 0.997 | locus YCR088W, strain abp1, stronger effect = lower value 1 | locus YDL005C, strain med2, stronger effect = lower value 0.999 | locus YDL035C, strain GPR1, stronger effect = lower value 1.01 | locus YDL040C, strain nat1, stronger effect = lower value 1 | locus YDL074C, strain BRE1, stronger effect = lower value 1.01 | locus YDL101C, strain DUN1, stronger effect = lower value 1.03 | locus YDL134C, strain PPH21, stronger effect = lower value 1.02 | locus YDL185W, strain tfp1, stronger effect = lower value 1.02 | locus YDL192W, strain arf1, stronger effect = lower value 1.02 | locus YDR001C, strain nth1, stronger effect = lower value 0.992 | locus YDR069C, strain doa4, stronger effect = lower value 1.01 | locus YDR101C, strain arx1, stronger effect = lower value 1.02 | locus YDR137W, strain rgp1, stronger effect = lower value 0.999 | locus YDR150W, strain NUM1, stronger effect = lower value 1.02 | locus YDR159W, strain sac3, stronger effect = lower value 1.01 | locus YDR162C, strain NBP2, stronger effect = lower value 1.04 | locus YDR195W, strain ref2 0.987 | locus YDR297W, strain sur2, stronger effect = lower value 1 | locus YDR318W, strain mcm21, stronger effect = lower value 1.03 | locus YDR334W, strain swr1, stronger effect = lower value 0.999 | locus YDR335W, strain msn5, stronger effect = lower value 1.01 | locus YDR388W, stronger effect = lower value 1.01 | locus YDR392W, strain spt3, stronger effect = lower value 1.01 | locus YDR502C, strain sam2, stronger effect = lower value 1.02 | locus YEL003W, strain gim4, stronger effect = lower value 0.994 | locus YEL037C, strain rad23, stronger effect = lower value 1.01 | locus YEL061C, strain CIN8 (second series), stronger effect = lower value 1.01 | locus YEL061C, strain CIN8, stronger effect = lower value 1.01 | locus YER015W, strain faa2, stronger effect = lower value 1 | locus YER016W, strain bim1, stronger effect = lower value 0.997 | locus YER110C, stronger effect = lower value 1.02 | locus YER111C, strain swi4, stronger effect = lower value 1 | locus YER155C, strain BEM2 (second series), stronger effect = lower value 0.993 | locus YER155C, strain BEM2, stronger effect = lower value 1 | locus YER167W, strain BCK2, stronger effect = lower value 1.02 | locus YFR010W, strain ubp6, stronger effect = lower value 1.01 | locus YGL078C, strain dbp3, stronger effect = lower value 1.02 | locus YGL086W, strain mad1, stronger effect = lower value 1.01 | locus YGL167C, strain pmr1, stronger effect = lower value 0.994 | locus YGL173C, strain kem1, stronger effect = lower value 1.01 | locus YGL227W, strain vid30, stronger effect = lower value 0.999 | locus YGL240W, strain doc1, stronger effect = lower value 0.98 | locus YGL248W, strain PDE1, stronger effect = lower value 1.01 | locus YGL253W, strain hxk2, stronger effect = lower value 1 | locus YGR078C, strain PAC10, stronger effect = lower value 1.02 | locus YGR135W, strain pre9, stronger effect = lower value 1.01 | locus YGR229C, strain SMI1, stronger effect = lower value 1.02 | locus YGR252W, strain gcn5, stronger effect = lower value 1 | locus YHR013C, strain ard1, stronger effect = lower value 1.01 | locus YHR027C, strain rpn1, stronger effect = lower value 1 | locus YHR030C, strain SLT2, stronger effect = lower value 1.03 and 0.992 | locus YHR079C, strain IRE1 (second series), stronger effect = lower value 1.02 | locus YHR079C, strain IRE1, stronger effect = lower value 0.99 | locus YHR094C, strain hxt1, stronger effect = lower value 1.02 | locus YHR129C, strain ARP1, stronger effect = lower value 1.01 | locus YHR142W, strain chs7, stronger effect = lower value 0.972 | locus YHR200W, strain rpn10, stronger effect = lower value 1.02 | locus YIL066C, strain RNR3, stronger effect = lower value 0.944 | locus YIL073C, strain SPO22, stronger effect = lower value 1.04 | locus YIL125W, strain kgd1, stronger effect = lower value 1.02 | locus YIR030C, strain dcg1, stronger effect = lower value 1.03 | locus YJL092W, strain hpr5, stronger effect = lower value 0.998 | locus YJL095W, strain BCK1 (second series), stronger effect = lower value 1 | locus YJL095W, strain BCK1, stronger effect = lower value 1 and 0.985 | locus YJL115W, strain asf1, stronger effect = lower value 1.01 | locus YJL129C, strain trk1, stronger effect = lower value 0.982 | locus YJL134W, strain LCB3, stronger effect = lower value 1.03 | locus YJL154C, strain vps35, stronger effect = lower value 0.996 | locus YJL164C, strain tpk1, stronger effect = lower value 0.998 | locus YJL166W, strain qcr8, stronger effect = lower value 0.993 | locus YJL168C, strain set2, stronger effect = lower value 1.02 | locus YJL187C, strain SWE1 (second series), stronger effect = lower value 1.02 | locus YJR043C, strain POL32, stronger effect = lower value 1.02 | locus YJR066W, strain TOR1, stronger effect = lower value 0.959
